Most compounds without a hit are left out; they make up all but 2.5% or so of the library.
TDP43 rescue = qHTS of TDP-43 Inhibitors; 410,000 tested, 1.8% active; Potency, µM (highest dose often 46.1 µM), usual class: activators; TDP-43 expressing yeast growth rescue, BacTiter-Glo, 24 h; further: nearly all actives have a fitted effect of over 50% in size
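Growth rescue of TDP-43-toxic yeast measured as ATP luminescence (BacTiter-Glo). Cells grown to mid-log in raffinose, induced in galactose at OD600=0.02, exposed to compound 24 hr at 30 deg C.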
Mito fusion act = qHTS Assay for Small Molecule Inhibitors of Mitochondrial Division or Activators of Mitochondrial Fusion | S. cerevisiae fusion-defective mutant growth rescue, CellTiterGlo 48 h | Potency, µM (highest dose often 46.1 µM), hits mostly activators | 320,000 tested, 0.23% active | AID 485298, 2010; further: nearly all actives have a fitted effect of over 45% in size
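Read-out: ATP-based luminescence (CellTiterGlo, 10 min ambient) reporting growth of fusion-defective ts yeast after 48 hours at 37C on glycerol/ethanol YPEG medium in the presence of compound.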
Anesthetic bind = qHTS Assay for Identification of Novel General Anesthetics. Ferritin light chain (Equus caballus), P02791. apoferritin/1-aminoanthracene competitive binding, fluorescence. Potency, µM (series often up to 77.5 µM), hits mostly inhibitors. 350,000 tested, 0.074% active; further: nearly all actives have a fitted effect of over 20% in size
Target sequence (P02791 2-175 limits assumed): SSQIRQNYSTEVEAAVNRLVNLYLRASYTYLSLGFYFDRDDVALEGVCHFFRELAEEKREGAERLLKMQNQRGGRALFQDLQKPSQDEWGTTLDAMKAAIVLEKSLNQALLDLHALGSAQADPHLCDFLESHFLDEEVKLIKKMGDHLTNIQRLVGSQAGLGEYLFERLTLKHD
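Probe: 1-aminoanthracene (50% saturated, PBS). Protein: horse-spleen apoferritin, 10 uM. Incubation: 10 min, room temperature. Detection: 380 nm excitation, 535 nm emission. Analysis: normalized response, four-parameter Hill.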
aSyn rescue = qHTS of alpha-syn Inhibitors. Yeast expressing alpha-synuclein, growth rescue, BacTiter-Glo, 24 h. Potency, µM (titrated, usually from 46.1 µM), hits mostly activators. 370,000 tested, 0.14% active. AID 652106, 2013; further: nearly all actives have a fitted effect of over 65% in size
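Rescue of yeast growth: cells expressing toxic alpha-synuclein, induced in galactose at OD600 0.02, incubated with compound 24 h at 30 C. ATP luminescence quantified growth; inhibitors of toxicity appear as activators.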
Akt phos inh = HTS Assay for Inhibitors of Akt Phophorylation: Primary Screen. Neuro2A IGF-stimulated pAkt S473 HTRF, 20 min; stronger effect = lower value. activity change, % for hits at 50 µM. 360,000 tested, 0.32% active; in the data active means activity change below about -80%; inconclusive means mostly about -51% to -80%
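Neuro2A cells in DMEM with 0.5% FBS, overnight at 37 deg C, given compound at single 50 µM final, then IGF (6 nM final) for 20 min at 37 deg C. Lysed; phospho-Akt Ser473 by HTRF after 24 h, 665/615 ratio.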
CCT modulator = High-Throughput Screening for Modulators of Cytosolic Chaperonin Activity | AID 651819, 2012 | activity change, % (concentration not given with the values), hits read low | purified chaperonin ATPase assay, HTRF ADP detection, 30 min | 360,000 tested, 0.3% active; in the data active means activity change below about -30%
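TRiC (40 or 20 nM final, by batch activity) in 30 mM Tris pH 7.4, 100 mM KCl, 5 mM MgCl2, 1 mM DTT was treated with compound at 76 uM single dose, then 10 uM ATP, 30 min at 37 °C. ADP was read by HTRF Transcreener.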
Numbers stand for hits; . = inactive; ? = inconclusive; / = no result shown; [ ] = another dose, or the depositor's remark. Unless noted, the call rests on the fitted dose curve; in most records, active means well fitted curve in the direction sought with a large enough effect; inconclusive means small, poorly fitted or top-dose-only effect, or another doubt; inactive means no such curve, though single readings can be large; an effect the other way counts as inactive or inconclusive.

SMILES	TDP43 rescue	Mito fusion act	Anesthetic bind	aSyn rescue	Akt phos inh	CCT modulator
Cc1cc(C(=O)N2CCN(c3ccc(F)cc3)CC2)c2c(C)nn(-c3cccc(Cl)c3C)c2n1	.[9.22 µM]	/	.	/	/	/
O=C(NCCc1ccccc1Cl)c1cc2ccccn2n1	.	/	.	/	/	/
CC(C)CN1C(=O)/C(=C/c2cccs2)NC1=S	25µM	.	.	.	.	.
CC(=O)c1ccccc1S(=O)(=O)N1CCN(c2nc(-c3cccs3)nc3ccccc23)CC1	/	/	/	.	/	/
O=C(Nc1cccc(NC(=O)c2ccccc2Cl)c1)c1cccs1	22µM	.	.	.	.	.
Cc1ccc(N2C(=O)NC3(CCCCC3)C2=O)cc1	.	.	.	.	.	.
O=C(/C=C/c1cccc(Cl)c1)NCc1cccs1	17.8µM	.	.	.	.	.
Cc1cc(C)cc(NC(=O)CN(C)S(=O)(=O)c2cnc[nH]2)c1	.	.	.	.	-116%	.
COc1ccc(CN(N=O)C2CC(=O)N(c3ccc(OC)cc3)C2=O)cc1 (stereo not drawn)	.	.	.	.	.	.
CCCNC(=O)C(Cc1ccccc1F)NC(=O)c1ccc(C#N)cc1 (stereo not drawn)	.	.	/	.	.	.
CN1/C(=C\C(=O)c2cccnc2)C(C)(C)c2ccccc21	.	.	.	.	.	.
Cc1cnn(C(=S)NCCc2ccccc2)c1	11.2µM	.	.	.	.	.
Cc1ccc(Cl)c2sc(N3CCN(C(=O)c4ccco4)CC3)nc12	.	.	/	.	.	.
OCc1cn(-c2ccccc2)nc1-c1ccc(-c2nn(-c3ccccc3)cc2CO)cc1	.	.	.	.	.	.
O=C(O)/C=C/c1ccc([N+](=O)[O-])o1	10µM	.	.	.	.	.
O=[N+]([O-])c1ccc(-c2nc(-c3cccs3)c(-c3cccs3)[nH]2)cc1	3.2µM	.	?	.	.	.
O=C(NCCCN1CCCC1)c1cc2c(Cl)nc3ccccc3c2s1	.[0.397 µM]	.	.	.	.	.
COc1ccc(S(=O)(=O)NCCSCc2ccccc2C)cc1Br	15.8µM	.	.	?	-114.0%	.
CC(C)=CCN1CCN(Cc2nc(-c3ccc(F)cc3)cs2)CC1CCO (stereo not drawn)	.	.	.	.	.	.
O=C(CN1CCN(C(=O)c2c(F)cccc2F)CC1)Nc1ccccc1C(F)(F)F	15.8µM	.	.	.	.	.
COc1ccc(-c2onc(C)c2C)cc1S(=O)(=O)N1CCN(c2cc(C)ccc2C)CC1	.	/	.	/	/	/
Cc1cc(C)c(NC(=O)CCn2c(=O)c3cccn3c3ccccc32)c(C)c1	.	/	.	/	/	/
OCCC1CN(Cc2nc(-c3ccccc3)cs2)CCN1Cc1ccc(F)cc1 (stereo not drawn)	.[9.22 µM]	11µM	.	.	.	.
CCc1ccc2oc(-c3cc(NC(=O)c4cccs4)ccc3Cl)nc2c1	18µM	/	.	.	/	/
CN(C)S(=O)(=O)Oc1cccc(C(=O)Nc2ccc(Cl)cc2)c1	22µM	.	?	.	.	.
SMILES	TDP43 rescue	Mito fusion act	Anesthetic bind	aSyn rescue	Akt phos inh	CCT modulator
CCn1c2ccccc2c2cc([N+](=O)[O-])ccc21	.	.	.	.	.	.
N#CN=c1snc(-c2ccccc2)n1-c1ccc(Cl)cc1	/	/	/	.	/	/
Cc1ccc(Nc2n[nH]c(C)c2[N+](=O)[O-])c(C)c1	?	10µM	.	.	.	.
COc1cccc(OCC(=O)NC2CC(=O)N(c3cccc(OC)c3)C2)c1 (stereo not drawn)	.	/	.	/	/	/
CCCCC(=O)Nc1ccc(C(=O)OCc2cc(=O)n3ccsc3n2)cc1	.	/	?	/	/	/
Fc1ccc(-c2nc3c4ccccc4ccn3c2Cc2cccc(Cl)c2)cc1	14.1µM	/	/	.	.	.
CC1CCC(N2CC(=O)N(C3CCCCC3)C(c3ccc(Cl)cc3)C2=O)CC1 (stereo not drawn)	.	/	.	/	/	/
COc1ccc(-c2nnc(NC(=O)C3CC3)o2)cc1	.[9.22 µM]	.	.	.	.	.
Cc1cccc(CSc2nnc(-c3ccco3)o2)c1	18µM	.	?	.	.	.
COc1ccc(C(=O)N2N=C(c3cccs3)CC2c2ccccc2O)cc1 (stereo not drawn)	.	?	.	17.8µM	.	.
COc1cccc(C(=O)Nc2nnc(-c3ccc(Cl)cc3)o2)c1	3.2µM	.	.	?	.	.
C[n+]1ccnc2cc(Cl)ccc21	/	/	/	.	/	/
O=C(Sc1nnc(-c2ccccc2)o1)N1c2ccccc2Sc2ccccc21	11µM	.	.	.	.	.
COc1cc(/C=C\C(=O)OCn2nnc3ccccc3c2=O)cc(OC)c1OC	20µM	.	?	?	.	-36
c1csc(-c2nn3c(C4CCCCC4)nnc3s2)c1	?	/	/	.	.	.
N#Cc1nc(-c2ccccc2)cc(-c2ccccc2)n1	/	/	/	.	/	/
O=[N+]([O-])c1ccc(N2CCCCC2)cc1N1CCOCC1	.	.	?	.	.	.
O=C(CSC1=Nc2ccccc2C2=NC(CCC(=O)NC3CCCCC3)C(=O)N12)Nc1cccc(C(F)(F)F)c1 (stereo not drawn)	.	/	?	/	/	/
O=C(Cc1ccc(Cl)cc1Cl)OCC(=O)c1ccc[nH]1	17.8µM	.	?	.	.	.
Cc1ccc(N2CCN(C(=O)c3cccc([N+](=O)[O-])c3)CC2)cc1Cl	13µM	.	.	.	.	.
O=C(CSc1nc2c([nH]c3ccccc32)c(=O)n1-c1ccccc1)N1CCc2ccccc21	.	/	.	/	/	/
Cc1ccc(O)c(N=Nc2ccccc2)n1	11µM	.	?	.	.	.
CC(=O)Nc1ccc(NCN2C(=O)[C@@H]3[C@H]4CC[C@H](C4)[C@@H]3C2=O)cc1	6.3µM	.	.	.	.	.
Cc1cc(C)c2c(CN3CCCCC3)cc(=O)oc2c1	.	.	.	.	.	.
COC(=O)c1ccc2c(c1)N(CC(=O)Nc1cccc(Cl)c1C)C(=O)c1ccccc1S2	.	/	.	.	/	/
COc1cccc(C(O)c2nc(-c3ccc(F)c(Cl)c3)cs2)c1 (stereo not drawn)	?	/	/	?	/	.
